Our source for the inhibition values is ChEMBL document CHEMBL1961873, “Compounds: GSK PKIS; Assays: Nanosyn kinase panel” (2012).

By inhibition is commonly meant the relative decrease from the control value, in per cent.

Several values for one entry are separate records, joined by “and”; a condition that tells them apart may be missing. Equal entries are not always repeated.

Experiment [1] concerns the target Casein kinase I isoform gamma-2 (Homo sapiens) (UniProt P78368). Particulars: at 1 µM.
The target of experiment [2] is Casein kinase I isoform gamma-3 (Homo sapiens) (UniProt Q9Y6M4). Particulars: at 0.1 µM.
The target is the same in experiment [3]. Particulars: at 1 µM.
The target of experiment [4] is Cyclin-dependent kinase 1 (Homo sapiens) (UniProt P06493). The note with it: at 0.1 µM.
For experiment [5] the target is unchanged. The note with it: at 1 µM.
For experiment [6], the target named is Cyclin-dependent kinase 2 (Homo sapiens) (UniProt P24941). Particulars: at 0.1 µM.
For experiment [7] the target is unchanged. The note with it: at 1 µM.
The target is the same in experiment [8]. Particulars: at 0.1 µM. This is another data set of the same source.
Experiment [9] shares this target. The note with it: at 1 µM. This is another data set of the same source.
The target in experiment [10] is T1, CDK3/Cyclin E (Homo sapiens) (UniProt P24864+Q00526). Particulars: at 0.1 µM.
In experiment [11] the target is T1, CDK3/Cyclin E (Homo sapiens). The note with it: at 1 µM.
Experiment [12] has as its target Cyclin-dependent kinase 4 (Homo sapiens) (UniProt P11802). The note with it: at 0.1 µM.
The target is the same in experiment [13]. The note with it: at 1 µM.
For experiment [14], the target named is Cyclin-dependent kinase 5 (Homo sapiens) (UniProt Q00535). Particulars: at 0.1 µM.
Experiment [15] shares this target. The note with it: at 1 µM.
Experiment [16] concerns the target Cyclin-dependent kinase 6 (Homo sapiens) (UniProt Q00534). The note with it: at 0.1 µM.
For experiment [17] the target is unchanged. The note with it: at 1 µM.
Experiment [18] concerns the target Dual specificity protein kinase CLK2 (Homo sapiens) (UniProt P49760). Particulars: at 0.1 µM.
For experiment [19] the target is unchanged. Particulars: at 1 µM.
Experiment [20] has as its target Dual specificity protein kinase CLK3 (Homo sapiens) (UniProt P49761). Particulars: at 0.1 µM.

Chain of Cyclin-dependent kinase 1 (Homo sapiens) (P06493 whole entry, looked up): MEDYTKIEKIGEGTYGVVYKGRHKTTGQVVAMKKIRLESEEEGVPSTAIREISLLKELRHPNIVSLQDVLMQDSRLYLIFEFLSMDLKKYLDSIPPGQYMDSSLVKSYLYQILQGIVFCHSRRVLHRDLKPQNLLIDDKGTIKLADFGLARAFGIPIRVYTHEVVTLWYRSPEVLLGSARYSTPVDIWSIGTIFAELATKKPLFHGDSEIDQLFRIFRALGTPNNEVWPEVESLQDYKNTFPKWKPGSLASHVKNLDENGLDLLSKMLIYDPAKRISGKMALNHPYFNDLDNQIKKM
Chain of Cyclin-dependent kinase 4 (Homo sapiens) (P11802 whole entry): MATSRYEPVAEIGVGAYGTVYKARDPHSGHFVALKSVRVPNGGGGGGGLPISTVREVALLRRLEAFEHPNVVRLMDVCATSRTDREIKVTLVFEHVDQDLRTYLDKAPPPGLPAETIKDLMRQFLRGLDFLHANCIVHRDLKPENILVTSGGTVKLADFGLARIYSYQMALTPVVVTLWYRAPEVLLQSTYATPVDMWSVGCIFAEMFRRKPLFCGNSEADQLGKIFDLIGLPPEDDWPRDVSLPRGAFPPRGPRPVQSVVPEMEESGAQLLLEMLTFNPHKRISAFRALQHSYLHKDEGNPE
Chain of Dual specificity protein kinase CLK3 (Homo sapiens) (P49761 whole entry, looked up): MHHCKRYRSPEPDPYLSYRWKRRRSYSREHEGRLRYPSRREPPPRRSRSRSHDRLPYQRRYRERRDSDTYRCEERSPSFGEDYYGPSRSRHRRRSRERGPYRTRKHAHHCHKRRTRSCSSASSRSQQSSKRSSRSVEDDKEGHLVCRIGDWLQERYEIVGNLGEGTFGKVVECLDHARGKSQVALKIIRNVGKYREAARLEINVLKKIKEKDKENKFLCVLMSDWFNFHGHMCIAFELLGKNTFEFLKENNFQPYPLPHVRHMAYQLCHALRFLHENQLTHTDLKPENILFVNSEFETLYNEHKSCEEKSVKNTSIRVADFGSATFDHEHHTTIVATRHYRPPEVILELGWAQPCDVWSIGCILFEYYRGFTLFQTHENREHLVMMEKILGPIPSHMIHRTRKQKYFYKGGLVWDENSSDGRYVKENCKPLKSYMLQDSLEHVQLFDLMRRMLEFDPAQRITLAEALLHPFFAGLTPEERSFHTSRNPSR
Chain of Dual specificity protein kinase CLK2 (Homo sapiens) (P49760 whole entry, looked up): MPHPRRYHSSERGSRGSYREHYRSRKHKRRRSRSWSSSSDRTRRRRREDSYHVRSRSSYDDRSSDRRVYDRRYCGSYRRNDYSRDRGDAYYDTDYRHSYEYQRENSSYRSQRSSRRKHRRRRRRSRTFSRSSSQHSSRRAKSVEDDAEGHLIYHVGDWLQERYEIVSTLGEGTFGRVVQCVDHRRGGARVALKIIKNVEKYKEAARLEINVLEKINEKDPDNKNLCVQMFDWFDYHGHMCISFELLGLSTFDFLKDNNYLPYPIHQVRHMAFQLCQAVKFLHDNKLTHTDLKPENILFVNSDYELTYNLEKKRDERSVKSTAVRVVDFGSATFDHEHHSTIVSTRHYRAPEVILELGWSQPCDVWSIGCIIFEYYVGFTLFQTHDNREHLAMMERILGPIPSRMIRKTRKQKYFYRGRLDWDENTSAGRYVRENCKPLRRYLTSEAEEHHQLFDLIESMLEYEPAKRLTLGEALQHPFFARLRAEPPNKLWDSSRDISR
Chain of Casein kinase I isoform gamma-3 (Homo sapiens) (Q9Y6M4 whole entry, looked up, canonical isoform): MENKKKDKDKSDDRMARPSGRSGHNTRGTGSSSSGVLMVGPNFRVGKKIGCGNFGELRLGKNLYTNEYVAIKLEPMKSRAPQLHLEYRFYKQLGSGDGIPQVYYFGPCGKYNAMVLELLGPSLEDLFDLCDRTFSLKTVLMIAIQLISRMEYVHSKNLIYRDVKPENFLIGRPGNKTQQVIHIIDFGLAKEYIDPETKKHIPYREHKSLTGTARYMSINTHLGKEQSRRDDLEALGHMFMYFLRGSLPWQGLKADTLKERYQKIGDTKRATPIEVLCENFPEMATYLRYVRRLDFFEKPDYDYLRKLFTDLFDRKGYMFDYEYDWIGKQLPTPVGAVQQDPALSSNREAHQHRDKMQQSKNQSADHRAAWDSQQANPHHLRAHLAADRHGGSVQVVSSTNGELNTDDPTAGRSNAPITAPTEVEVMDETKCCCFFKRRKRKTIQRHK
Chain of Casein kinase I isoform gamma-2 (Homo sapiens) (P78368 whole entry, looked up, canonical isoform): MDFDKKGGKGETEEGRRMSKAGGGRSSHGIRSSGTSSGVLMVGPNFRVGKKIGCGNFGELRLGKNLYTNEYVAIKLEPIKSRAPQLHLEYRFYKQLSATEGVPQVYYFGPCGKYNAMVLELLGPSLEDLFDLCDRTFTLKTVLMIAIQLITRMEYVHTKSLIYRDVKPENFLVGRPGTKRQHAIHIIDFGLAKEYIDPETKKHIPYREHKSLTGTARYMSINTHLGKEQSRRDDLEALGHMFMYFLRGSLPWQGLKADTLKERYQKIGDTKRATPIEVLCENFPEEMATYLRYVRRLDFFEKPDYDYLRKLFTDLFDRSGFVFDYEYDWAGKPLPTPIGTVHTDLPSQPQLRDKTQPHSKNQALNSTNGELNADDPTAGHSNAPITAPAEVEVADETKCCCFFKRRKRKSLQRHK
Chain of Cyclin-dependent kinase 5 (Homo sapiens) (Q00535 whole entry, looked up): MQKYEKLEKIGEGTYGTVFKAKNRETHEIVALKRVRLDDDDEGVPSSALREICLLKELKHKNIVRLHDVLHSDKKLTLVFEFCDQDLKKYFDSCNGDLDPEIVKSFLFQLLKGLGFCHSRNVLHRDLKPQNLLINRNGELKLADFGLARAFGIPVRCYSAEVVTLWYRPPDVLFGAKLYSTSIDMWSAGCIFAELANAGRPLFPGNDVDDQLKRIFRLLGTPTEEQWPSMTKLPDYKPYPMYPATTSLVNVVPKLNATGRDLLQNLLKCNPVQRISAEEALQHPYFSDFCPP
T1 sequence (P24864 whole entry, looked up): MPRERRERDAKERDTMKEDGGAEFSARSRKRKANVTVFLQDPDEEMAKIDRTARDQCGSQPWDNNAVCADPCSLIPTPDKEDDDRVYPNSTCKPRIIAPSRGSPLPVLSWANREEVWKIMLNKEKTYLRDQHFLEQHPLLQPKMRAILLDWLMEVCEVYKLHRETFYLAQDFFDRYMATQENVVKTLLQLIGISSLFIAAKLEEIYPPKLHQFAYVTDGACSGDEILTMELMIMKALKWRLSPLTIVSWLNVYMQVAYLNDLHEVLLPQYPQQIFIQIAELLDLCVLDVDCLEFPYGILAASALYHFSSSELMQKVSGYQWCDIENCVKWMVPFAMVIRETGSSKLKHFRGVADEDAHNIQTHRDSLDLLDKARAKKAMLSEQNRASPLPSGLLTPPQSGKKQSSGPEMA
T1 sequence (Q00526 whole entry, looked up): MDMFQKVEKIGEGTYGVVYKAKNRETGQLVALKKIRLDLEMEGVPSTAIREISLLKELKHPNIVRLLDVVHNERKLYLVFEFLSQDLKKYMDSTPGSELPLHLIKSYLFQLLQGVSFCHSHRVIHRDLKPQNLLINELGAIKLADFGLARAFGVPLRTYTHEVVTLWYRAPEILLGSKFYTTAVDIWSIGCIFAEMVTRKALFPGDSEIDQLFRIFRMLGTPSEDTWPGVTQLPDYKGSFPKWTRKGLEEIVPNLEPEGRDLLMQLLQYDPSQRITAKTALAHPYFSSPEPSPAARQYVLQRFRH
Chain of Cyclin-dependent kinase 6 (Homo sapiens) (Q00534 whole entry): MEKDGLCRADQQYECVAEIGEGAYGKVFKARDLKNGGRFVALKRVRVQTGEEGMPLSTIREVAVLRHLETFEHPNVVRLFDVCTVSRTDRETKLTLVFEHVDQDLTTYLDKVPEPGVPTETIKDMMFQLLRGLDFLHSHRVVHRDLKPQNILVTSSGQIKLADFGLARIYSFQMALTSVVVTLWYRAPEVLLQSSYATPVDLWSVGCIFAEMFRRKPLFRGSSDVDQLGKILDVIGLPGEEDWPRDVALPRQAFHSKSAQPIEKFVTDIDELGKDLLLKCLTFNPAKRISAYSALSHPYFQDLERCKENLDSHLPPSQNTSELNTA

With `Nc1ncnc2occ(-c3ccc(NC(=O)Nc4cc(C(F)(F)F)ccc4F)cc3)c12`, the inhibition in experiment [1] was 4.53% and -0.27%; in experiment [2], 0.69% and 0.19%; in [3], 6.26% and 0.91%; in experiment [4], 2.66% and 1.33%; in [5], 11.4% and 4.55%; in experiment [6], 2.5% and 0.72%. Besides, the inhibition in experiment [7] is 13.5% and 5.32%; in experiment [8], 2.09% and 0.45%; in experiment [9], 15.5% and 5.95%; in experiment [10], 1.13% and 2.46%; in experiment [11], 26.3% and 17%; in experiment [12] it was 2.18% and -1.12%. Further, the inhibition in [13] was 7.72% and 1.95%; in [14] it was 2.15% and 1.3%; in experiment [15], 10.4% and 4.77%; in [16], 2.49% and -1.62%; in experiment [17], 6.94% and -0.12%; in experiment [18], -0.16% and 0.05%. For the same compound, the inhibition was 2.32% and 0.92% in experiment [19]; -0.08% and 0.74% in [20].
As to `O=C(O[C@H]1CN[C@H](C#Cc2cc3ncnc(Nc4ccc5c(ccn5Cc5cc(F)ccc5F)c4)c3s2)C1)N1CCOCC1`, the inhibition in [1] is 5.86%; in experiment [2] it was 2.96%; in experiment [3] it was 4.98%; in [4], -0.04%; in experiment [5], 1.97%; in [6], 1.56%. Further, the inhibition in experiment [7] was 4.93%; in experiment [8], 3.67%; in experiment [9], 2.07%; in [10], 4.08%; in experiment [11], -2.16%; in experiment [12], 2.17%. For the same compound, the inhibition in experiment [13] was 1.93%; in experiment [14], 1.09%; in experiment [15] it was 0.14%; in [16], -1.14%; in [17], 1.5%; in [18], 1.29%. Further, the inhibition is 0.52% in experiment [19] and 1.27% in experiment [20].
With `N#Cc1cccc(Nc2ncc(-c3ccccc3)o2)c1`, the inhibition in experiment [1] turned out to be 2.13%; in [2] it was 1.94%; in experiment [3], 4.11%; in [4], 2.78%; in [5] it was 17.1%; in experiment [6], 6.59%. Moreover, the inhibition in [7] turned out to be 44.4%; in experiment [8] it was 7.57%; in experiment [9] it was 40.1%; in experiment [10], 10.1%; in experiment [11], 40.2%; in [12], 3.86%. Besides, the inhibition in experiment [13] was found to be 26.7%; in experiment [14] it was 4.45%; in [15], 30.5%; in experiment [16], 21.9%; in experiment [17], 63%; in experiment [18] it was 1.44%. Also, the inhibition is 9.1% in [19] and 1.7% in experiment [20].
In the case of `CC1=C(C(=O)Nc2ccc3[nH]nc(C)c3c2)C(c2ccc(C(F)(F)F)cc2)CC(=O)N1` (stereo not given), the inhibition worked out at 3.14% in experiment [1]; 2.16% in experiment [2]; 2.2% in experiment [3]; 1.96% in [4]; 6.87% in experiment [5]; 2.54% in [6]. Besides, the inhibition was found to be 6.05% in [7]; 2.66% in experiment [8]; 6.67% in [9]; 0.4% in experiment [10]; 1.51% in experiment [11]; 4.22% in [12]. In addition, the inhibition worked out at 7.29% in [13]; 2.58% in experiment [14]; 6.22% in experiment [15]; 7.14% in experiment [16]; 10.2% in experiment [17]; 1.85% in experiment [18]. Besides, the inhibition in [19] amounted to 9.04%; in experiment [20], 2.28%.
On to `CNC(=O)c1sc(-n2cnc3cc(OC)c(OC)cc32)cc1OCc1ccccc1C(F)(F)F`, for which the inhibition in experiment [1] is 3.65%; in [2], 3.86%; in experiment [3] it was 4.26%; in [4], 0.69%; in experiment [5], 2.03%; in [6] it was 0.22%. The inhibition was 1.77% in experiment [7]; 2.17% in experiment [8]; 3.8% in experiment [9]; 0.35% in experiment [10]; -1.01% in experiment [11]; 1.64% in experiment [12]. The inhibition in experiment [13] is 3.5%; in experiment [14], 0.36%; in [15], 1.5%; in experiment [16], -0.46%; in [17], 1.53%; in [18] it was 1.74%. In addition, the figures for the inhibition in [19] and in experiment [20] were -1.57% and 0.24%, respectively.
For the compound `CCn1c(-c2nonc2N)nc2cncc(C(=O)NCCNC)c21`, the inhibition in experiment [1] came out at 5.17%; in [2], 3.69%; in [3], 3.84%; in experiment [4], 0.45%; in experiment [5], 0.67%; in [6], 0.58%. Further, the inhibition is 3.6% in experiment [7]; 2.89% in experiment [8]; 5.11% in experiment [9]; -2.24% in experiment [10]; 0.12% in experiment [11]; 1.73% in experiment [12]. In addition, the inhibition was 3.94% in experiment [13]; -0.65% in experiment [14]; 0.97% in [15]; -0.66% in experiment [16]; 1.38% in [17]; 1.2% in [18]. Further, the inhibition in experiment [19] was 10.5%; in [20], -2.71%.
As to `COc1cc(N2CCN(C(C)C)CC2)ccc1Nc1nc(Nc2cccc(F)c2C(=O)O)c2cc[nH]c2n1`, the inhibition came to 4.83% in [1]; 1.83% in experiment [2]; 4.22% in [3]; 1.3% in [4]; 1.51% in experiment [5]; 1.99% in experiment [6]. The inhibition was 5.79% in experiment [7]; 4.11% in experiment [8]; 4.66% in [9]; 4.48% in [10]; -1.26% in experiment [11]; 2.63% in [12]. Moreover, the inhibition in experiment [13] came out at 2.75%; in experiment [14], 1.71%; in [15], 2.09%; in [16] it was 5.01%; in experiment [17], 4.74%; in experiment [18] it was 5.61%. Moreover, the inhibition stood at 41% in [19] and 3.73% in experiment [20].
Regarding `CN(c1ccc(NC(=O)NCCN2CCOCC2)cc1)c1ccnc(Nc2ccc(CS(C)(=O)=O)cc2)n1`, the inhibition in [1] is 1.47%; in [2] it was 2.29%; in experiment [3], 2.32%; in experiment [4] it was -0.38%; in experiment [5], 2.55%; in experiment [6], 1.15%. For the same compound, the inhibition in experiment [7] stood at 11.3%; in [8], 3.19%; in [9] it was 4.7%; in experiment [10], 0.76%; in experiment [11], 0.92%; in experiment [12], 0.98%. Also, the inhibition in [13] is 2.06%; in experiment [14], 0.44%; in experiment [15], 2.44%; in [16], 5.26%; in experiment [17] it was 4.21%; in [18], -0.8%. Also, the inhibition turned out to be 2.52% in experiment [19] and 0.77% in [20].
